Test results as given in PubChem BioAssay (NCATS).
Results filed as inconclusive are left out. Calls of active or inactive are those of the source. Unless noted, calls come from the whole dose curve; as a rule, active = well fitted curve in the direction sought with a large enough effect; inconclusive = small, poorly fitted or top-dose-only effect, or another doubt; inactive = no such curve, though single readings can be large; an effect the other way counts as inactive or inconclusive.

Assays:
[1] = qHTS assay for small molecule agonists of retinoid X receptor alpha signaling (AID 588544; calls by dose curve;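 for activation: 0% = DMSO basal wells and 100% = reference agonist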); details: HEK293T RXRa-UAS-bla, beta-lactamase reporter, 18 h; 530 nm emission
[2] = target: Retinoic acid receptor RXR-alpha (Homo sapiens) (UniProt P19793); experiment: as above; details: HEK293T RXRa-UAS-bla, beta-lactamase reporter, 18 h; series mostly up to 76.7 µM
[3] = qHTS assay for small molecule antagonists of retinoid X receptor alpha signaling (AID 588546; active = well fitted inhibition curve with a large enough effect in the signal ratio, with a control signal flat, not every such curve was filed as active; the % refers to the signal ratio;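 note: cells stimulated with 9-cis-retinoic acid as agonist; % is set by controls: 0 for no effect and ±100 for the full control effect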); details: HEK293T RXRa-UAS-bla, beta-lactamase ratio, antagonist mode; measured here: W530 green channel, cytotoxicity proxy
Method in brief: (§1)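 Beta-lactamase reporter inhibition, read as CCF4 fluorescence ratio (ex 405, em 460/530 nm) after 2 h at RT. HEK293T UAS-bla cells, 2500/well, were stimulated with 9-cis-RA at 500 or 100 nM final alongside test compound for 18 h at 37 C.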

[4] = target: Retinoic acid receptor RXR-alpha (Homo sapiens) (UniProt P19793); experiment: as above; details: HEK293T RXRa-UAS-bla, beta-lactamase ratio, antagonist mode
Method in brief: as §1

[5] = target: Thyroid hormone receptor beta (Homo sapiens) (UniProt P10828); experiment: qHTS assay for small molecule antagonists of thyroid hormone receptor beta signaling (AID 588547; active = well fitted inhibition curve with a large enough effect in the signal ratio, with a control signal flat, not every such curve was filed as active; the % refers to the signal ratio;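 note: cells stimulated with 0.4 nM T3 agonist during compound exposure; % is set by controls: 0 for no effect and ±100 for the full control effect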); details: TR-UAS-bla HEK293, beta-lactamase ratio, antagonist mode, 18 h
Method in brief: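 TR-UAS-bla GripTite HEK293 cells in 2% charcoal/dextran FBS medium; compounds 0.59 nM to 92 uM with T3 at 0.4nM final, 18 h at 37 C. Beta-lactamase read by CCF4 fluorescence (460/530 nm); Hill fits gave IC50 and efficacy.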

[6] = target: Voltage-gated inwardly rectifying potassium channel KCNH2 (Homo sapiens) (UniProt Q12809); experiment: qHTS Assay for Small Molecule Inhibitors of the Human hERG Channel Activity (AID 588834); details: U2OS BacMam hERG, FluxOR thallium flux fluorescence; series mostly up to 92.2 µM;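 note: top concentration of the series differs between compounds; % is set by controls: 0 for no effect and ±100 for the full control effect; lower thallium flux fluorescence means stronger hERG block; nearly all actives have a fitted effect of over 50% in size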
Method in brief: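 hERG-BacMam U2OS, 2000 cells/well; 0.7X FluxOR loading 1 hr RT dark; cpd ~10 min 37 °C; stim buffer; FDSS fluorescence 2 min @ 1 s; AC50 Hill fit.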

[7] = qHTS assay for small molecule agonists of the antioxidant response element (ARE) signaling pathway (AID 651741; active = well fitted activation curve with a large enough effect in the signal ratio; the % refers to the signal ratio; note: potency is the fitted concentration of half-maximal effect; for activation: % of control where 0% means no effect); details: HepG2 ARE-bla reporter, beta-lactamase FRET ratio, 16 h; series mostly up to 96 µM
Method in brief: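 HepG2 ARE-bla cells plated at 2,000 cells/well and incubated 5 h at 37 C/5% CO2 received 23 nL compound in DMSO. After 16 h at 37 C, LiveBLAzer B/G FRET substrate was applied for 2 h at room temperature and fluorescence read.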

[8] = qHTS assay for small molecule activators of the p53 signaling pathway (AID 651743; active = well fitted activation curve with a large enough effect in the signal ratio, not every such curve was filed as active; the % refers to the signal ratio; note: % of control where 0% means no effect); details: HCT-116 p53RE-bla, beta-lactamase FRET ratio, 16 h; stronger effect = higher value
Method in brief: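 HCT-116 p53RE-bla, 4,000 cells/well; 5 h settle; cpd/DMSO 16 h, 37 C; LiveBLAzer B/G 2 h RT; fluorescence intensity.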

[9] = qHTS assay for small molecule disruptors of the mitochondrial membrane potential - 1 hr assay (AID 651754; calls by dose curve; note: % is set by controls: 0 for no effect and ±100 for the full control effect; nearly all actives have a fitted effect of over 35% in size); details: series mostly up to 92.2 µM
Method in brief: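 Steps: seed HepG2 cells and let attach overnight; pin-transfer compound or vehicle; incubate 1 hr at 37C; add Mito-MPS dye for 30 min; read two-channel fluorescence for monomer and aggregate forms.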

[10] = qHTS assay for small molecule disruptors of the mitochondrial membrane potential - 5 hr assay (AID 651755; calls by dose curve; note: % is set by controls: 0 for no effect and ±100 for the full control effect; nearly all actives have a fitted effect of over 40% in size); details: JC-1-type ratio dye; series mostly up to 92.2 µM
Method in brief: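 HepG2 cells (2,000/well), attached overnight, exposed to compound 5 hr at 37C, then Mito-MPS dye 30 min. Fluorescence read for monomers (490/535 nm) and aggregates (540/590 nm).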

[11] = target: Tumor necrosis factor (Homo sapiens) (UniProt P01375); experiment: qHTS assay to identify small molecules that stimulate Tumor Necrosis Factor-alpha (TNF-alpha) secretion (AID 651757; active = well fitted curve in the direction sought with a large enough effect in the signal ratio; the % refers to the signal ratio; note: 0% is about no effect); details: Human cells, HTRF 665/615 ratio; series mostly up to 92.2 µM
Method in brief: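 Secreted TNF-alpha from compound-treated THP-1 cells (17 hrs, 37 C) was quantified with a homogeneous time-resolved fluorescence antibody assay.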

[12] = qHTS assay to identify small molecules that stimulate interleukin-8 (IL-8) secretion (AID 651758; active = well fitted activation curve with a large enough effect in the signal ratio; the % refers to the signal ratio; note: 0% is about no effect); details: HTRF ratio (665/615); series mostly up to 92.2 µM
Method in brief: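 THP-1 cells (2000/well) exposed to compound 16 h at 37 C; secreted IL-8 then detected by HTRF with cryptate- and XL665-labelled anti-IL-8 antibody pair after 1-3 h at room temperature.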

[13] = target: Nuclear receptor ROR-gamma (Homo sapiens) (UniProt P51449); experiment: qHTS assay for small molecule antagonists of the retinoid-related orphan receptor gamma (ROR-gamma) signaling pathway (AID 651802); details: ROR-gamma antagonist cell reporter assay; series mostly up to 92.2 µM;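 note: CHO cells with doxycycline-induced ROR-gamma expression; % is set by controls: 0 for no effect and ±100 for the full control effect; nearly all actives have a fitted effect of over 60% in size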
Method in brief: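 Antagonism is scored as a fall in luminescence from a RORE-luciferase reporter in CHO cells expressing ROR under a TET-inducible promoter, measured 16hr after doxycycline induction in the presence of compound.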

[14] = qHTS assay for small molecule agonists of the antioxidant response element (ARE) signaling pathway measured by Nrf2-dependant transcriptional activity (AID 720636; active = well fitted curve in the direction sought with a large enough effect in the repeat runs; an effect the other way counts as inactive or inconclusive;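 note: HepG2 cells with an ARE-driven luciferase reporter; % of control where 0% means no effect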); details: ARE-luc HepG2, Nrf2 luciferase reporter, 16 h; series mostly up to 92.4 µM
Method in brief: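 ONE-Glo luminescence, read 30 min after reagent addition at room temperature, reflected ARE reporter activity in HepG2 cells that had been incubated with compound for 16 hr at 37 C in 1% dialyzed FBS.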

[15] = qHTS assay for small molecule antagonists of the retinoid-related orphan receptor gamma (ROR-gamma) signaling pathway - cell viability counter screen (AID 720652; active = well fitted curve in the direction sought with a large enough effect in the repeat runs; an effect the other way counts as inactive or inconclusive;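 note: CHO reporter cells with doxycycline-induced ROR-gamma expression; compound exposure lasted 16 hr before ATP read; % is set by controls: 0 for no effect and ±100 for the full control effect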); details: RORgamma reporter cell line viability counter screen; series mostly up to 92.2 µM
Method in brief: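 Cytotoxicity is quantified via intracellular ATP (CellTiter-Glo luminescence) in doxycycline-induced CHO ROR response element-luciferase reporter cells treated with compound for 16 hr at 37 C, 5% CO2.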

[16] = qHTS assay for small molecule agonists of the antioxidant response element (ARE) signaling pathway measured by Nrf2-dependant transcriptional activity - cell viability counter screen (AID 720653; active = well fitted curve in the direction sought with a large enough effect in the repeat runs; an effect the other way counts as inactive or inconclusive; note: % is set by controls: 0 for no effect and ±100 for the full control effect); details: ARE-bla HepG2 viability, CellTiter-Glo ATP luminescence, 16 h; stronger effect = lower value
Method in brief: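 ARE-bla HepG2 cells treated with compounds for 16 h at 37C; this counter screen measures viability as intracellular ATP by CellTiter-Glo luminescence after 30 min at room temperature.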

[17] = qHTS assay for environmental chemicals that activate the Aryl hydrocarbon Receptor (AhR) signaling pathway (AID 651777); details: 1A2-DRE human hepatoma cells, luciferase, 24 h; activation: stronger effect = higher value; note: % of control where 0% means no effect; nearly all actives have a fitted effect of over 15% in size
Method in brief: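 Following a 24 hr incubation with test chemicals at 37 C and 5% CO2, 1A2-DRE human hepatoma cells received One-Glo reagent; after 30 min at room temperature, luciferase output reflected CYP1A2 induction via AhR.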

[18] = target: Peroxisome proliferator-activated receptor alpha (Homo sapiens) (UniProt Q07869); experiment: qHTS assay for small molecule agonists of the peroxisome proliferator-activated receptor alpha (PPARalpha) signaling pathway (AID 651778); details: PathHunter PPARalpha complementation, chemiluminescence, 6 h; stronger effect = higher value; note: % of control where 0% means no effect
Method in brief: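 Enzyme-fragment complementation assay in which ligand-bound PPARalpha translocates and forms an active enzyme that generates chemiluminescence. Cells were plated overnight, exposed to compound for 6 hr at 37 C, and then given detection reagent for 60 min at room temperature.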

[19] = target: Thyroid hormone receptor beta (Homo sapiens) (UniProt P10828); experiment: qHTS assay for small molecule agonists of thyroid hormone receptor beta signaling (AID 588545; calls by dose curve); details: TR-UAS-bla GripTite HEK 293, beta-lactamase ratio, agonist mode, 18 h, percent of T3 response, DMSO as zero; series mostly up to 76.7 µM
Method in brief: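 HEK 293 TR-UAS-bla; agonist mode; 18 hrs, 37 C; CCF4, ex 405/em 460 and 530 nm; norm. T3 10 nM = 100%, DMSO = 0%; Hill fit → EC50, efficacy.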

[20] = qHTS assay for small molecule activators of the nuclear factor-kappa B (NF-kB) signaling pathway (AID 651749; active = well fitted activation curve with a large enough effect in the signal ratio; the % refers to the signal ratio; note: % of control where 0% means no effect); details: NF-kB-bla ME-180 cells, beta-lactamase FRET ratio, 16 h; stronger effect = higher value
Method in brief: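 Incubation lasted 16 hr at 37C in 5% CO2 after 23 nL compound addition to ME-180 NF-kB-bla cells. Activation appears as beta-lactamase-mediated FRET loss.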

Nuclear receptor ROR-gamma (Homo sapiens), sequence (P51449 whole entry, looked up): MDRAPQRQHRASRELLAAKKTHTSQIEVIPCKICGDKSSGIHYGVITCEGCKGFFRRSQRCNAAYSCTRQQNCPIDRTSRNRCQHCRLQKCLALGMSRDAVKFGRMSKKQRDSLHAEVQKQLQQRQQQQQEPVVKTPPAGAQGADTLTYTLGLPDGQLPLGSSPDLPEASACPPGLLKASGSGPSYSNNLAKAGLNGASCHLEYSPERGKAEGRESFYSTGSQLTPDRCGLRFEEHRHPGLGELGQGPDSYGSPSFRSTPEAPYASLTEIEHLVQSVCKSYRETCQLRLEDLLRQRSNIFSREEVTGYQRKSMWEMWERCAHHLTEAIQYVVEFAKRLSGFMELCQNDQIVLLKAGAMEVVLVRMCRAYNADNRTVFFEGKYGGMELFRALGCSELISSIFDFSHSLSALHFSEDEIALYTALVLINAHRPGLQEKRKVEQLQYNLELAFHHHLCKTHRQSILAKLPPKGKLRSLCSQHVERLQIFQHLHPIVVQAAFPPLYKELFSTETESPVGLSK
Peroxisome proliferator-activated receptor alpha (Homo sapiens), sequence (Q07869 whole entry, looked up, the tested form may be a part): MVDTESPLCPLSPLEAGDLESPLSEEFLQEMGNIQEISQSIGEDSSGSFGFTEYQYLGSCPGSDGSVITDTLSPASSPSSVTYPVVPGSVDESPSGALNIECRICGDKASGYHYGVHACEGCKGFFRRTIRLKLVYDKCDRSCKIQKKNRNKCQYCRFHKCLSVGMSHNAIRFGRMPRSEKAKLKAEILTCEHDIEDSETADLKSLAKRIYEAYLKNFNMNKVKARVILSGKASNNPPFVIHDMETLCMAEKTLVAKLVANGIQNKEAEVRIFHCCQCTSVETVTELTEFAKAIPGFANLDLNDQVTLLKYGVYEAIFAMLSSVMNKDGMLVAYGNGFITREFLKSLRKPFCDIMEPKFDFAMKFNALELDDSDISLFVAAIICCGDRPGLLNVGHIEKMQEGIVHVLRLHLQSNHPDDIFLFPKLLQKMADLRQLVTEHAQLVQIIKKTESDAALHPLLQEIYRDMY
Tumor necrosis factor (Homo sapiens), sequence (P01375 whole entry, looked up): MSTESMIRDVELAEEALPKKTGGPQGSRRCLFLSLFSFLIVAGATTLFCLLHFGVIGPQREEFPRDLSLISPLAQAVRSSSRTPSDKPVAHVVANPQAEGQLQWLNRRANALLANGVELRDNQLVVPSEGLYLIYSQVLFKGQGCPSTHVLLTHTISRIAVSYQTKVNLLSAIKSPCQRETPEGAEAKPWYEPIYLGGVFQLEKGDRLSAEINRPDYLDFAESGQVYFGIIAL
Voltage-gated inwardly rectifying potassium channel KCNH2 (Homo sapiens), sequence (Q12809 whole entry, looked up): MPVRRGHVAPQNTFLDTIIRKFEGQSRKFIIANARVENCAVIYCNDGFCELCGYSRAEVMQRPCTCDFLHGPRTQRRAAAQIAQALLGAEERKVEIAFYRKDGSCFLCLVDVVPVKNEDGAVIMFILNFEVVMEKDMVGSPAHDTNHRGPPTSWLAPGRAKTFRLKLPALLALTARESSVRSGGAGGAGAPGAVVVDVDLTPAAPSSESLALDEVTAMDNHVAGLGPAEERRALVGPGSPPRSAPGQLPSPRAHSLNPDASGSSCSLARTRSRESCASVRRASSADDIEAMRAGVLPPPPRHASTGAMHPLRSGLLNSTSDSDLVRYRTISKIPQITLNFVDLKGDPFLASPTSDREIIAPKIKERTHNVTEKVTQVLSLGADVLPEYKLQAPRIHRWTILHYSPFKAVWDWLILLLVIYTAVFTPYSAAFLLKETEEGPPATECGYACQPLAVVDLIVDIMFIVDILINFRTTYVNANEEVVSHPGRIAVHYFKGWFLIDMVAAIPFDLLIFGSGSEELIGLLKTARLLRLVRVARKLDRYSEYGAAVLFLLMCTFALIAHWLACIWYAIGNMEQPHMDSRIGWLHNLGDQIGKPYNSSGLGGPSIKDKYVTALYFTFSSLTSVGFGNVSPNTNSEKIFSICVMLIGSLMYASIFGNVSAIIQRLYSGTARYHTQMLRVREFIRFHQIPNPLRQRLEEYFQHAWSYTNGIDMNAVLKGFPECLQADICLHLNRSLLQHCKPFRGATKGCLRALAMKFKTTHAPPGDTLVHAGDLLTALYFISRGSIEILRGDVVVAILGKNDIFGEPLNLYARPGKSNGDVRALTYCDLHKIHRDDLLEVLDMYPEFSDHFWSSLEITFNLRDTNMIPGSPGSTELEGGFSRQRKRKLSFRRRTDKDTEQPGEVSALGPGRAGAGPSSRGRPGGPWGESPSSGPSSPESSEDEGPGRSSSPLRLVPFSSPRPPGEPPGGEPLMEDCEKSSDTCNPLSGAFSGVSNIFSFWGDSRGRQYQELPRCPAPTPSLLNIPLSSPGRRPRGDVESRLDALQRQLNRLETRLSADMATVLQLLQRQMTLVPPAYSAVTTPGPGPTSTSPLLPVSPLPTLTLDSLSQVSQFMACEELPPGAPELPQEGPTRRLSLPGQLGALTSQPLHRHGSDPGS
Retinoic acid receptor RXR-alpha (Homo sapiens), sequence (P19793 whole entry, looked up): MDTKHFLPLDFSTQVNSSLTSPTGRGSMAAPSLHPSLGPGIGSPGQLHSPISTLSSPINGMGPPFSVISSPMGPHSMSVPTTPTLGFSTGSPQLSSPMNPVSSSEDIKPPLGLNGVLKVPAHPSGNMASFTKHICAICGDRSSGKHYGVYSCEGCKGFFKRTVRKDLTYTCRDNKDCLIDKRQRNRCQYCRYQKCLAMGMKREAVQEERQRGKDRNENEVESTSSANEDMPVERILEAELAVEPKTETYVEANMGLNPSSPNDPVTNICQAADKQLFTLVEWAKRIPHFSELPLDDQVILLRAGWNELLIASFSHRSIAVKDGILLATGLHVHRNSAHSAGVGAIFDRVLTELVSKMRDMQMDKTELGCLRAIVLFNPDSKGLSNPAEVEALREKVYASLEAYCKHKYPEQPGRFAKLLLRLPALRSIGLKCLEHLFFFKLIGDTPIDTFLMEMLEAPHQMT
Thyroid hormone receptor beta (Homo sapiens), sequence (P10828 whole entry, looked up): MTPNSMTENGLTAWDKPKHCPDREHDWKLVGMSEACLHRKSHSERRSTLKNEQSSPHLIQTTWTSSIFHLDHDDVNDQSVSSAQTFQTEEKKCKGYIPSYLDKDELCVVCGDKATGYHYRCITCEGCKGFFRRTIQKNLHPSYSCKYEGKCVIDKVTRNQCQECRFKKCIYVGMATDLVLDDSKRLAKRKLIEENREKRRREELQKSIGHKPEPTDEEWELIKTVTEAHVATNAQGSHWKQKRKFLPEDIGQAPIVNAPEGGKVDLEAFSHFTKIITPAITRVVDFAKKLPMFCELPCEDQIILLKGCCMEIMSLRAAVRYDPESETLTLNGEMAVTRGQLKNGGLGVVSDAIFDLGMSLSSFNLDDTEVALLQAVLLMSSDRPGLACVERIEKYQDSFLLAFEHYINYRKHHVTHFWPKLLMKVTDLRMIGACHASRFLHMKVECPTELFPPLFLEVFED

Cc1ccc(C)cc1
inactive: outcome [2] | max response [4] 34.4% | activity change % (negative = inhibition) [5] 2.43% | Potency [6] | Potency [7] | activation [8] -3.21% | Potency [9] | Potency [10] | Potency [11] | Potency [12] | Potency [13] | outcome [14] | Potency [15] | max response [16] -7.71%
4.64%: max response [1]
-6.14%: max response [3]

CC(C)C(C)C
-13.5%: max response [1]
inactive: outcome [2] | max response [4] -1.83% | activity change % (negative = inhibition) [5] -4.52% | Potency [6] | Potency [9] | Potency [10] | Potency [11] | activation [17] 1.04% | max response [18] -4.01% | outcome [14] | Potency [15] | max response [16] -1.72%
-13.7%: max response [3]

CCN(Cc1ccccc1)c1ccccc1
-15.3%: max response [1]
-8.88%: max response [3]
inactive: outcome [2] | max response [4] -8.29% | activation [8] 1.3% | Potency [9] | Potency [10] | Potency [11] | Potency [12] | activation [17] 0.346% | max response [18] 3.08% | Potency [13] | outcome [14] | Potency [15] | max response [16] -1.24%

c1ccc2c(c1)ccc1ncccc12
-7.03%: max response [1]
inactive: outcome [2] | max response [4] -11.7% | Potency [6] | Potency [7] | Potency [10] | Potency [11] | activation [17] 3.95% | max response [18] -1.09% | outcome [14] | max response [16] -7.13%
-6.57%: max response [3]

O=Nc1ccc(NO)cc1
inactive: outcome [19] | activity change % (negative = inhibition) [5] -12.9% | Potency [6] | activation [8] -5.55% | activation [20] -2.26% | activation [17] 6.63% | max response [18] -1.48% | outcome [14] | max response [16] 2.71%
active: Potency [7] 13.3 µM

Cc1ccccc1Br
1.58%: max response [3]
-14.2%: max response [1]
inactive: outcome [2] | max response [4] 1.27% | Potency [6] | Potency [7] | activation [20] -0.604% | Potency [9] | Potency [10] | Potency [11] | activation [17] -0.782% | max response [18] -3.06% | Potency [13] | outcome [14] | Potency [15] | max response [16] -8.12%

CCCCCCO
inactive: outcome [2] | max response [4] -1.79% | activity change % (negative = inhibition) [5] 4.77% | Potency [6] | activation [8] -2.65% | activation [20] -0.278% | Potency [11] | Potency [12] | activation [17] -0.44% | max response [18] 6.04% | Potency [13] | outcome [14] | Potency [15] | max response [16] 4.6%
-3.18%: max response [3]
-18.4%: max response [1]

CCCOCC(C)O (configuration not stated)
-2.42%: max response [1]
inactive: outcome [2] | max response [4] 0.524% | activity change % (negative = inhibition) [5] 0.569% | Potency [6] | Potency [9] | Potency [11] | activation [17] 1.17% | Potency [13] | outcome [14] | Potency [15] | max response [16] 8.24%
-6.13%: max response [3]
